For 1 sequence, binding signal results are on record in PMC7862700, “An all-to-all approach to the identification of sequence-specific readers for epigenetic DNA modifications on cytosine”.

Assay in all cases: DAPPL (digital affinity profiling via proximity ligation, sequencing); 10 mM Tris-HCl pH 7.5, 50 mM NaCl, 1 mM DTT, 4% glycerol, room temperature, 30 min; GST-TFs on glutathione beads, 16-mer random dsDNA library, 0.1% formaldehyde crosslink after washing; high values mean tight binding
Details in all cases: protein: recombinant; tags: N-terminal GST; dsDNA, one strand shown

One test addresses T1, ELK1 (Homo sapiens, UniProt P19419 1-428).
T1 sequence: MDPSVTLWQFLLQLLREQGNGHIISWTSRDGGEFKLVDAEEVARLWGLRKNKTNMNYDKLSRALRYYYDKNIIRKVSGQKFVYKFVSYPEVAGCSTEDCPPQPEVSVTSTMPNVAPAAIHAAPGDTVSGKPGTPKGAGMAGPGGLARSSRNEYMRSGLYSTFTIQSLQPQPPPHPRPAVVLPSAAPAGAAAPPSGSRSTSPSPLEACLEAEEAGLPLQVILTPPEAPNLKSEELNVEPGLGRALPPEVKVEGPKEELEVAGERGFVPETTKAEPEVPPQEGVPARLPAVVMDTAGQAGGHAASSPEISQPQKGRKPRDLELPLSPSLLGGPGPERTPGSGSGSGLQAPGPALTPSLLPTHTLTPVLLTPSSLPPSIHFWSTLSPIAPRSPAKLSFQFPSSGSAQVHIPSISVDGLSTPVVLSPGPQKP
The essentials:
(§1)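 GST fusions of human transcription factors were expressed in yeast and captured with glutathione beads. Once given DNA barcodes and pooled alongside a tag-only sample, they were incubated for 30 min at room temperature with 200 nmole of a random double-stranded 16-mer DNA library in Tris/NaCl/DTT/glycerol buffer, then washed, crosslinked (0.1% formaldehyde), proximity-ligated, PCR-amplified and sequenced on an Illumina NextSeq500. The binding signal of each hexamer is its read frequency for a factor divided by its frequency for the tag-only sample.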

The target in another test is T2, ERG (Homo sapiens, UniProt P11308 1-479).
T2 sequence: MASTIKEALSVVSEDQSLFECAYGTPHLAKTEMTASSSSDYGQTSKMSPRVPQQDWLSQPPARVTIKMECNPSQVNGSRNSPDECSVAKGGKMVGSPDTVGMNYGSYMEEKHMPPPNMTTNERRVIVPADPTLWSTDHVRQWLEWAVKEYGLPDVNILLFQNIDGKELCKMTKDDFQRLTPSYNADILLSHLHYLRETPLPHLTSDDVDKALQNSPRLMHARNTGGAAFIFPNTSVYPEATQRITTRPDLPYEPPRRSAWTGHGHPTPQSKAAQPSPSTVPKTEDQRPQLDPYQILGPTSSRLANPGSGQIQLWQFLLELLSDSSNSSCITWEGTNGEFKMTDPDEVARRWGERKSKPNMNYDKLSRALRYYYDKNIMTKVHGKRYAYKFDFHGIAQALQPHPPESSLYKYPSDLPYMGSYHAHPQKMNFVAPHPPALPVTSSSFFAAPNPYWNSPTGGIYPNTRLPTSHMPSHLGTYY
The essentials: as §1

The target of a further test is ELF1 (Homo sapiens, UniProt P32519 1-619). Summed up:
as §1

The target in a further test is T3, EHF (Homo sapiens, UniProt Q9NZC4 1-300).
T3 sequence: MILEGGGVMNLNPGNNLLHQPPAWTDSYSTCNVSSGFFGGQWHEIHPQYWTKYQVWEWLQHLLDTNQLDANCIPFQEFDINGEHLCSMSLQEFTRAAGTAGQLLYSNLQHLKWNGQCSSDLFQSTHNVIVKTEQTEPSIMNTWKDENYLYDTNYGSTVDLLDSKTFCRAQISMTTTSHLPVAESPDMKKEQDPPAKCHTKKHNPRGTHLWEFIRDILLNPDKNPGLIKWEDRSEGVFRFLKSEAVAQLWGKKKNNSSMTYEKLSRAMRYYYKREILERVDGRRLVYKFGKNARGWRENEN
Summed up:
as §1

In a further test the target is SPI1 (Homo sapiens, UniProt P17947 1-270). Summed up: as §1
A further test concerns the target SPIB (Homo sapiens, UniProt Q01892 1-262). Summed up:
as §1

The target in a further test is ETV5 (Homo sapiens, UniProt P41161 1-510). Summed up:
as §1

The target in the next test is ELF4 (Homo sapiens, UniProt Q99607 1-663). Summed up: as §1
A further test concerns the target T4, ELK4 (Homo sapiens, UniProt P28324-2 1-405).
T4 sequence: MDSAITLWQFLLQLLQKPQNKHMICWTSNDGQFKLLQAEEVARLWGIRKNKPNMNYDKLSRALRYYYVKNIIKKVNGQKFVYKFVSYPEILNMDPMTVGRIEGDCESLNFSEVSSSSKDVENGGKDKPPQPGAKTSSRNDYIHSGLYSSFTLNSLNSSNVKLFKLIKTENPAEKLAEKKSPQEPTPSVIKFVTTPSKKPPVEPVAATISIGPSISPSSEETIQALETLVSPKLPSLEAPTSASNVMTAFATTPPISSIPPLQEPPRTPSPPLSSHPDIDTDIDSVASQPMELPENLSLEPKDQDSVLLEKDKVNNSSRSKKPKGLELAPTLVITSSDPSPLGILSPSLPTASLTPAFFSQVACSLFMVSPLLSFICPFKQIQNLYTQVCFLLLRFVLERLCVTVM
The essentials: as §1

In a further test the target is T5, ETV2 (Homo sapiens, UniProt O00321 1-342).
T5 sequence: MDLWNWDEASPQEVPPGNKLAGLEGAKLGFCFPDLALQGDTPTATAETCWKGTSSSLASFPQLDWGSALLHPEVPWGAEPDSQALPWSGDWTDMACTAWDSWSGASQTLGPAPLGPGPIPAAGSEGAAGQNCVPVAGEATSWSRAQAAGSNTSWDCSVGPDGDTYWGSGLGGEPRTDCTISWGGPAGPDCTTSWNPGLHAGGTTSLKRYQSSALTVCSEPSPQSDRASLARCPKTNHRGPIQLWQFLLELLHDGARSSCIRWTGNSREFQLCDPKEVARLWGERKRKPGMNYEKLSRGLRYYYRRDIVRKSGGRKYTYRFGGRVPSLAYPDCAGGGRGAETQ
The essentials: as §1

The next test has as its target ETV1 (Homo sapiens, UniProt P50549 1-477). The essentials: as §1
In the next test the target is T6, ERF (Homo sapiens, UniProt P50548 1-548).
T6 sequence: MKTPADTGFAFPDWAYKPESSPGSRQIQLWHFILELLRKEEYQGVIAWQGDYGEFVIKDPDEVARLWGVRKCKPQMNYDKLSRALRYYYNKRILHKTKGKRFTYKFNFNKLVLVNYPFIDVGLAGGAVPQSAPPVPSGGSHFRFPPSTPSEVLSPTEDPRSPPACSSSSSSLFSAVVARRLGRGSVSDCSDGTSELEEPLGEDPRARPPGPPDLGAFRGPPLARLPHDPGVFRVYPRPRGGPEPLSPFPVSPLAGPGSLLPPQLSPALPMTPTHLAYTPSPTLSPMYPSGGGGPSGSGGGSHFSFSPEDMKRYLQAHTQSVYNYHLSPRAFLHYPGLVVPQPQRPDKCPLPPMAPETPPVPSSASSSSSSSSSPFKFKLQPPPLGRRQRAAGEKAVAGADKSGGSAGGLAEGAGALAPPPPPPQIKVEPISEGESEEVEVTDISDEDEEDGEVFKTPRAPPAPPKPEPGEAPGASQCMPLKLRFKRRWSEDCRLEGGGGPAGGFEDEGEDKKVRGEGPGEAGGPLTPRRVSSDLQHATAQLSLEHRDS
The essentials: as §1

Another test concerns the target T7, ETV3L (Homo sapiens, UniProt Q6ZN32 1-361).
T7 sequence: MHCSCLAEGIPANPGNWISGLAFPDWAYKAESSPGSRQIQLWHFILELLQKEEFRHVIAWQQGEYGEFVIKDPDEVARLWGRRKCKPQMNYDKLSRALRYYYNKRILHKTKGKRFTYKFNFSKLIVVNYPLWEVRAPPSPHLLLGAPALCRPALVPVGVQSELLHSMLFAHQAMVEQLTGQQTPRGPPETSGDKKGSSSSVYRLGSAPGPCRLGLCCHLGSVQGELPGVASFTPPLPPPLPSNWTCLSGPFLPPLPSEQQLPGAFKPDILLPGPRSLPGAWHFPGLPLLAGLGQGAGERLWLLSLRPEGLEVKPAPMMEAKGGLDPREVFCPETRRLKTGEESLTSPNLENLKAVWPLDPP
Summed up: as §1

The next test concerns the target T8, ETS2 (Homo sapiens, UniProt P15036 1-469).
T8 sequence: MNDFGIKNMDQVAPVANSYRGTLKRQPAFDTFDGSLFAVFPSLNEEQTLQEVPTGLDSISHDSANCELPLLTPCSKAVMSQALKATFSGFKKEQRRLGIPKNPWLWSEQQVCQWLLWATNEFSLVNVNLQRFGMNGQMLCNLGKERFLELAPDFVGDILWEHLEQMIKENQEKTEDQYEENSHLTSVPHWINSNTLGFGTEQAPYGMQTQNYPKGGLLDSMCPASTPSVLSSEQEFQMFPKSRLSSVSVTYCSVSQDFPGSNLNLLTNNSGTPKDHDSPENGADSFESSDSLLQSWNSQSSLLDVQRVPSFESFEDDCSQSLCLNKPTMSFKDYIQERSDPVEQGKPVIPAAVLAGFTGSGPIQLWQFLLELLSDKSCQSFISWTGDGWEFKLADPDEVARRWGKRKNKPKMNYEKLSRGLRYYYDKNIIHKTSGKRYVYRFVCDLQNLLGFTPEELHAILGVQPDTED
The essentials: as §1

Another test addresses T9, ETV7 (Homo sapiens, UniProt Q9Y603 1-341).
T9 sequence: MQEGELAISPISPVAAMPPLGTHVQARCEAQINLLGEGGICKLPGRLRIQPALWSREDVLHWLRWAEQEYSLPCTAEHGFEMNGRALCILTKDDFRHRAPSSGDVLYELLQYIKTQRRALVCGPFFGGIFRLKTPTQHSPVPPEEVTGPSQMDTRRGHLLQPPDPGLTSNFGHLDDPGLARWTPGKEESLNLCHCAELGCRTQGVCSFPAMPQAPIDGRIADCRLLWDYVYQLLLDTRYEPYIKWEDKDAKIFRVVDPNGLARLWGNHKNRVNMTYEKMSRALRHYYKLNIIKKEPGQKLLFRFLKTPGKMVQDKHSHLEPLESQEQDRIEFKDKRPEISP
The essentials:
as §1

The target in the next test is T10, ETV3 (Homo sapiens, UniProt P41162-2 1-143).
T10 sequence: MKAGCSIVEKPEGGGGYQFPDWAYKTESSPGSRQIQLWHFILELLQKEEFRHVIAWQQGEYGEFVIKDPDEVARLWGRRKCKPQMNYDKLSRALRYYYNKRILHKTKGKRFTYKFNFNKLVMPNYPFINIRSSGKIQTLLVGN
The essentials:
as §1

For another test, the target named is ETV6 (Homo sapiens, UniProt P41212 1-452). Summed up: as §1
ETV6, sequence (P41212 whole entry): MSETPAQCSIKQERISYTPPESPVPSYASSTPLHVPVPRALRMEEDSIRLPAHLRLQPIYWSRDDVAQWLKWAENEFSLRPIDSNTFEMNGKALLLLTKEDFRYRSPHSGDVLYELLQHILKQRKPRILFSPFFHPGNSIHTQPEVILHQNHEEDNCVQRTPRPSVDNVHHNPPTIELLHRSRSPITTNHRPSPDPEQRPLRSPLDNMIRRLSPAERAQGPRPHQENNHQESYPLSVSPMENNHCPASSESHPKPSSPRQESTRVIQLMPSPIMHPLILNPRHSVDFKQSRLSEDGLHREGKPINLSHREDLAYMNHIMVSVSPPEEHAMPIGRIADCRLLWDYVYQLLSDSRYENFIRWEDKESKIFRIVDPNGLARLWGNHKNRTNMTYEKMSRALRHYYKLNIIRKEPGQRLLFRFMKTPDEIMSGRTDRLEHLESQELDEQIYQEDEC

SPIB, sequence (Q01892 whole entry): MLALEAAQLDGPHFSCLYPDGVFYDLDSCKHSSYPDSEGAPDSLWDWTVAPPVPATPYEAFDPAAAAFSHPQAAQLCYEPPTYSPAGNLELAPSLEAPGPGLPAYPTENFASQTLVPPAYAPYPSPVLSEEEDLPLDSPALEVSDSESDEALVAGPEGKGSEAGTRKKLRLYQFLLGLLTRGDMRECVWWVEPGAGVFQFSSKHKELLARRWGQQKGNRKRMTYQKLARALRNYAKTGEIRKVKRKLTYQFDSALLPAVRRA
ETV5, sequence (P41161 whole entry): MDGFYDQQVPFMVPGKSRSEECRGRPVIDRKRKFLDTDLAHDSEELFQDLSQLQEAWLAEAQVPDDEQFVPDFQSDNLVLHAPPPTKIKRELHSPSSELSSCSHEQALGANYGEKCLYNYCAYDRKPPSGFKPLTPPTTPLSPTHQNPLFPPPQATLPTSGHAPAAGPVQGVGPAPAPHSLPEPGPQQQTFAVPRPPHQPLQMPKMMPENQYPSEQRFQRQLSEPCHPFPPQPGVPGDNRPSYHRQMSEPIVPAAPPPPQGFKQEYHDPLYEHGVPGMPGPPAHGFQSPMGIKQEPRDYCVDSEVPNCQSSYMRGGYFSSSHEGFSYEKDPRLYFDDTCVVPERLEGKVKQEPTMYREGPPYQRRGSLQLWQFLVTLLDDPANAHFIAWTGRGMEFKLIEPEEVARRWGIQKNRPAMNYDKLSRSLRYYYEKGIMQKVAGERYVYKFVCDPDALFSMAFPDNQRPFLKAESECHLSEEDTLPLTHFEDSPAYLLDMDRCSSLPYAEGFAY
ELF4, sequence (Q99607 whole entry): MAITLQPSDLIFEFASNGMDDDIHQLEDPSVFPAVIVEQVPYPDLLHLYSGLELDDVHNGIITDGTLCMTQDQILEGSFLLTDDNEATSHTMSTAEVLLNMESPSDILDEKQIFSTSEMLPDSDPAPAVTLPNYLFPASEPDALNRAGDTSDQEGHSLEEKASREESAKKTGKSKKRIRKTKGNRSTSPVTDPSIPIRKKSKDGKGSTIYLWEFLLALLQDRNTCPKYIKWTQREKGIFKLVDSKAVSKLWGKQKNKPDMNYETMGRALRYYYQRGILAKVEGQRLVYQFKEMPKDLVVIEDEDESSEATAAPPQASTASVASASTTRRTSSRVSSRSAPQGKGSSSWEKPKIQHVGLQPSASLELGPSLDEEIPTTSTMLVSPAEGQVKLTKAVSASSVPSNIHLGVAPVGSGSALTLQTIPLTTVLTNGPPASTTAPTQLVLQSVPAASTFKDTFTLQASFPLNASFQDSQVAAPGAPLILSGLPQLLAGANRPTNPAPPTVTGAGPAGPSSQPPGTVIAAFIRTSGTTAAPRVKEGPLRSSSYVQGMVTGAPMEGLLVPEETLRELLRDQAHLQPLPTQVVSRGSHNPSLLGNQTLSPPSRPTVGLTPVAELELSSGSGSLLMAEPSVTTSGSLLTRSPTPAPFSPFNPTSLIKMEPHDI
ELF1, sequence (P32519 whole entry): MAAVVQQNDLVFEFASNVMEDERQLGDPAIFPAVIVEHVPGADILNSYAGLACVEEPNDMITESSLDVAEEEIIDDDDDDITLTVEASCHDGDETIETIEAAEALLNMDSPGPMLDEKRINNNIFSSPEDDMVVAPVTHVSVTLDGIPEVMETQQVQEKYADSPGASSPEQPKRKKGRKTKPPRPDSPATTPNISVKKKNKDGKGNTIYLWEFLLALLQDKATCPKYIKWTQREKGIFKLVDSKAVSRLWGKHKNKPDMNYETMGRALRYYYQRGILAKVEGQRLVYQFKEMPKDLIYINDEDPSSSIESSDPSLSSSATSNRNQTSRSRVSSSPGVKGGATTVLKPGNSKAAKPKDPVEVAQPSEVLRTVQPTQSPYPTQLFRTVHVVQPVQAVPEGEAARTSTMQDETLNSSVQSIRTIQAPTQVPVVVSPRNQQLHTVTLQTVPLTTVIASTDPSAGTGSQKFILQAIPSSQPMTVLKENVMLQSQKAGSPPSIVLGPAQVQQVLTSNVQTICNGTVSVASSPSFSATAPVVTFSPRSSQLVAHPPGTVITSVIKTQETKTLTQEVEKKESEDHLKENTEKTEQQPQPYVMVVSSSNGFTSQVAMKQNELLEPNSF
ETV1, sequence (P50549 whole entry): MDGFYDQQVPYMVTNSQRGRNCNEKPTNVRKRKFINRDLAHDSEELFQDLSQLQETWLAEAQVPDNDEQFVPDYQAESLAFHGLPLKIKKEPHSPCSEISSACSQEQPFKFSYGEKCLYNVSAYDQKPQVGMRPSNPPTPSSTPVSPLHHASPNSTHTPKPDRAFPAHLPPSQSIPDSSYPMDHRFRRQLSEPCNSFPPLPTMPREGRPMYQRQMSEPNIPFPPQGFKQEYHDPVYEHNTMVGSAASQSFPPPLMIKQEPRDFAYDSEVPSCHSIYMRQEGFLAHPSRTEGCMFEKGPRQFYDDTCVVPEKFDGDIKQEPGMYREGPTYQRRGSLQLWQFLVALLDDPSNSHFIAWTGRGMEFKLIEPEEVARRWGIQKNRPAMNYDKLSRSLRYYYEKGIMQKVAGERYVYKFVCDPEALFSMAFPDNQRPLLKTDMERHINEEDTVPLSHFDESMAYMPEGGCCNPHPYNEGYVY

Take CATGTT: the binding signal in the test with ELK1 is 1.07 fold enrichment (6-mer frequency, TF over GST control); with ERG, 1.04 fold enrichment (6-mer frequency, TF over GST control); with ELF1, 1.06 fold enrichment (6-mer frequency, TF over GST control); with EHF it was 1.03 fold enrichment (6-mer frequency, TF over GST control); with SPI1 it was 1.04 fold enrichment (6-mer frequency, TF over GST control); with SPIB, 1.03 fold enrichment (6-mer frequency, TF over GST control). Also, the binding signal in the test with ETV5 was 1.03 fold enrichment (6-mer frequency, TF over GST control); with ELF4, 1.05 fold enrichment (6-mer frequency, TF over GST control); with ELK4, 1.1 fold enrichment (6-mer frequency, TF over GST control); in the test with ETV2, 1.11 fold enrichment (6-mer frequency, TF over GST control); with ETV1, 1.15 fold enrichment (6-mer frequency, TF over GST control); with ERF it was 1.05 fold enrichment (6-mer frequency, TF over GST control). Also, the binding signal with ETV3L is 1.06 fold enrichment (6-mer frequency, TF over GST control); with ETS2, 1.01 fold enrichment (6-mer frequency, TF over GST control); with ETV7 it was 1.1 fold enrichment (6-mer frequency, TF over GST control); with ETV3, 1.12 fold enrichment (6-mer frequency, TF over GST control); with ETV6, 1.1 fold enrichment (6-mer frequency, TF over GST control).
